# tim23-1 inh: inhibits growth of tim23-1 mutant yeast; AID 463212; inhibition, % at 20 µM; S. cerevisiae tim23-1 growth, BacTiter-Glo luminescence, 24 h; 330,000 tested, 1.3% active;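 active = growth inhibition of the mutant yeast at or above 50%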;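 note: temperature-sensitive mutant grown at 25 °C; plate controls were DMSO-treated mutant yeast for no effect and medium wells lacking yeast for full effect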
# TIM10 inh: TIM10 yeast growth inhibition; S. cerevisiae TIM10 strain growth, BacTiter-Glo luminescence, 24 h; inhibition, % at 10 µM; 330,000 tested, 1.4% active; AID 463195;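 active = inhibition of 40% or more at the single tested concentration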;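 note: wild-type TIM10 isogenic control strain grown at permissive 25 °C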
# PfHsp90 set2: inhibits growth of yeast expressing Plasmodium falciparum Hsp90; S. cerevisiae expressing PfHsp90, BacTiter-Glo ATP, 48 h; yeast lacking PDR1 and PDR3 efflux regulators; inhibition, % at 9.4 µM; 310,000 tested, 0.32% active; AID 504621;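 active = every replicate shows inhibition above about 80%, whatever the replicate mean, limit read from the data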;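 note: 0% = DMSO neutral controls and 100% = 20 µM radicicol positive controls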
# SKKanGAS inh: blocks kanamycin growth of S. pyogenes SKKanGAS strain; BacTiter-Glo, 6 h; inhibition, % at 7.5 µM; 300,000 tested, 1.3% active; AID 1662;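 active = mean replicate score, as percent of positive control median, at least 50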;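 note: strain carries kanamycin resistance gene driven by streptokinase promoter and grows in 40 µg/ml kanamycin; loss of luminescence reflects streptokinase promoter inhibition or plain growth inhibition; 0% = median of DMSO wells and 100% = positive control at its reference dose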
# tim10-1 inh: tim10-1 yeast growth inhibition; S. cerevisiae tim10-1 ts strain growth, BacTiter-Glo, 24 h; inhibition, % at 20 µM; 330,000 tested, 2.2% active;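 active = inhibition of at least 40%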;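 note: mutant grown at 25 °C; 0% = DMSO wells with yeast and 100% = wells holding no yeast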
# * = called active by the depositor; . = no result shown; + = active, no number. Hits are enriched below; roughly 4.4% of the tested compounds scored in any of these assays.
SMILES,tim23-1 inh,TIM10 inh,PfHsp90 set2,SKKanGAS inh,tim10-1 inh
COc1ccc2nc(NC(=O)CSc3nnnn3C)sc2c1,1.4,-5.4,14.5,2.7,-0.4
COC(=O)c1c(NC(=O)Cc2cccs2)sc2c1CCCC2,33.2,2.3,.,68.7*,24.1
COc1ccc(NC(=O)CSc2nc(O)cc(=O)n2-c2ccccc2OC)cc1,1.0,9.2,-8.7,87.0*,7.8
C=C(C)COc1ccc(-c2nc(N)ncc2-c2ccc(Cl)cc2)c(O)c1,25.3,-4.6,-17.9,99.0*,-13.4
CCCCC(=O)Nc1ccc(C(=O)NNC(=S)NC(=O)c2cccs2)cc1,23.8,13.8,.,66.6*,6.5
O=C(COC(=O)c1ccc(F)c(S(=O)(=O)N2CCOCC2)c1)NCc1ccccc1,-2.7,-11.5,.,.,8.2
COCCCNC(=O)CC1C[C@H](C(=O)N(C(C)C)C(C)C)[C@@]2(C)c3[nH]c4ccccc4c3CCN2C1=O (some centres undefined),-1.2,-5.5,-3.0,.,-0.6
COc1ccccc1C(=O)NNC(=S)NC(=O)c1cc(OC)c(OC)c(OC)c1,-32.4,13.3,-18.4,79.9*,8.5
CCN(CC)c1ccc(/C=N/Nc2nc3ccccc3[nH]2)cc1,.,.,.,95.5*,.
Cc1ccc(C(=O)C2=C(O)C(=O)N(Cc3ccco3)C2c2cccc(Cl)c2)o1 (centres undefined),4.8,-4.8,.,21.9,13.6
Cc1cc(=O)oc2c(C(=O)/C=C/c3ccccc3)c(O)ccc12,13.4,-6.9,30.8,3.7,26.9
C/C(=N\Nc1nc2ccccc2[nH]1)c1ccc2c(c1)OCO2,15.9,-1.3,-7.0,58.4*,-48.2
O=C(Nc1ccc(-c2csc(Nc3ccc(Cl)cc3)n2)cc1)c1cccc(C(F)(F)F)c1,12.7,-10.8,.,4.9,-8.3
C=C(C)COc1ccc(-c2[nH]ncc2Oc2cccc(OC)c2)c(O)c1,13.1,38.8,110.1*,75.7*,-40.6
c1ccc(-n2c3ccccc3c3ccccc32)cc1,-4.8,-4.7,.,58.3*,0.2
O=C1C=C(c2cccc(Cl)c2)C[C@@H](c2ccc3c(c2)OCO3)C1,26.3,-0.7,-53.6,.,-11.3
COc1ccc(-c2sc3ccccc3c2-c2ccc(OCCN(C)C)cc2)cc1,2.7,-11.2,40.6,.,14.1
CCCCn1nc(C(=O)NCC(c2cccs2)N2CCOCC2)c2ccccc2c1=O (centres undefined),37.3,16.8,-13.5,.,14.3
O=C(COC(=O)Cc1n[nH]c(=O)c2ccccc12)Nc1c(Br)cc([N+](=O)[O-])cc1Br,.,.,-19.5,.,.
COc1ccc(CCC(=O)Nc2cc(S(=O)(=O)N3CCCCC3)ccc2N(C)C)cc1,18.2,8.5,5.8,.,16.9
CN(C)S(=O)(=O)c1ccc2nc(NC(=O)c3cccs3)sc2c1,40.5,27.5,6.8,-2.6,20.8
Cc1cc(C(C)(C)C)cc(C)c1COC(=O)CN1C(=O)NC2(CCCC2)C1=O,28.5,2.2,-0.7,.,18.7
CC(C)COCc1ccc(O)c2ncccc12,16.0,12.7,0.8,82.7*,3.4
COc1ccccc1-c1nc(SCC(=O)N2CCC(C(N)=O)CC2)n[nH]1,1.8,4.2,-5.4,.,-4.2
COc1cc(C(=O)NC(=S)NNC(=O)[C@H]2C[C@@H]2c2ccccc2)cc(OC)c1OC,14.3,15.6,8.7,90.4*,30.7
SMILES,tim23-1 inh,TIM10 inh,PfHsp90 set2,SKKanGAS inh,tim10-1 inh
Cc1ccc(N2C(=O)C3CC(c4ccccc4)=C4C5C=CC(C6C(=O)N(c7ccc(C)cc7)C(=O)C56)C4C3C2=O)cc1 (centres undefined),-3.8,11.1,-30.0,65.4*,7.0
O=C(NNc1c(Cl)cccc1Cl)c1c(F)cccc1Cl,-1.6,0.0,7.1,51.1*,6.4
COc1ccc(C(=O)COC(=O)c2cc([N+](=O)[O-])ccc2N2CCOCC2)c(OC)c1,-43.6,-114.6,+,-3.5,-28.2
CCC(C)n1c(SCC(=O)Nc2cc(C)on2)nc2ccccc2c1=O (centres undefined),24.9,23.5,-38.4,0.4,26.6
O=C(CNC(=O)c1ccc(Cl)c([N+](=O)[O-])c1)OCN1C(=O)c2ccccc2C1=O,20.0,4.9,-5.1,-7.7,11.2
COc1ccccc1CNC(=O)C(=O)NCC1OCCN1S(=O)(=O)c1ccc(Br)cc1 (centres undefined),23.2,15.1,2.3,12.4,30.9
Cc1cc(C(F)(F)F)c2c(n1)sc1c(O)cc(=O)[nH]c12,13.5,11.2,3.4,50.2*,6.7
O=C(CCc1nc(-c2ccc(F)cc2)no1)Nc1cccc(C(=O)NC2CC2)c1,3.2,2.9,-0.5,.,5.3
O=C1CC(c2ccc(Cl)cc2)Oc2ccc(Cl)cc21 (centres undefined),.,.,-36.5,.,.
O=C(NNC(=S)NC(=O)c1cccs1)c1ccc(NC(=O)c2ccccc2)cc1,-0.8,16.1,-8.5,92.1*,1.2
Cc1ccc(S(=O)(=O)c2cc3ccccc3nc2N)cc1,8.0,-9.4,.,-1.3,6.7
CN1C(=O)/C(=C/c2coc3ccc(O)cc3c2=O)SC1=S,-15.7,-1.7,10.3,-0.2,4.0
CCN(CC)c1ccc(-c2nn3c(-c4n[nH]c5c4CCC5)nnc3s2)cc1,7.7,-24.2,-21.6,85.4*,-3.4
COc1ccccc1N(C)S(=O)(=O)c1ccc(C(=O)NCc2ccccc2CN2CCCC2)cc1,.,.,-6.0,.,.
O/N=C/c1ccccc1Oc1ccc(Cl)cc1,11.1,-26.2,3.3,-4.4,-64.6
CCOC(=O)c1cnc(-n2nc(C)cc2C)nc1Nc1ccc(OC)cc1,45.1,19.5,-10.7,66.5*,13.5
O=C(NC(=S)Nc1ccc(Cc2ccncc2)cc1)c1ccccc1F,41.1,14.2,17.1,12.3,26.6
COc1ccc(/C=C/c2ccccc2)cc1[C@H]1[C@H]2C=CC[C@@H](C)[C@@H]2C(=O)N1Cc1ccccc1,32.4,3.0,10.0,19.1,20.4
O=C1c2ccccc2C(=O)c2c(/C=C/N3CCCCC3)ccnc21,.,.,2.9,.,.
CCN(Cc1ccccc1)c1ccc(/C=N/N=C(N)N)cc1,43.6,-46.7,7.4,0.5,-52.8
COc1ccc(C2CC(c3cccs3)=NN2C(=O)CSc2nc3c(cnn3-c3ccccc3)c(=O)[nH]2)cc1 (centres undefined),0.4,-11.9,5.5,63.8*,-16.4
Cc1cccn2c(=O)c3cc(C(=O)NC4CCCCC4)c(=N)n(Cc4ccccc4)c3nc12,7.8,4.8,-1.1,19.0,2.7
O=C(CCn1cnc(-c2ccccc2)c1-c1ccccc1)N/N=C/c1ccccc1O,17.2,22.2,-2.6,76.3*,38.7
CN(CC(=O)Nc1ccc(F)cc1[N+](=O)[O-])C1CCS(=O)(=O)C1 (centres undefined),4.5,-0.7,-4.9,.,3.2
Cc1ccc(OCCn2c(=S)[nH]c3ccccc32)c(C(C)C)c1,39.0,37.9,19.2,101.4*,13.9
O=[N+]([O-])c1cc(Cc2ccccc2)cc(C=Nc2ccc(N3CCOCC3)cc2)c1O,.,.,106.1*,11.0,.
Cc1cc(C(=O)N/N=C/c2cc([N+](=O)[O-])ccc2O)c2ccccc2n1,38.7,20.3,-7.6,92.0*,9.4
O=C(c1cccc(F)c1)N1CCN(c2cccc(C(F)(F)F)c2)CC1,28.8,19.9,16.2,-7.5,31.5

# Screens (PubChem BioAssay)
